Screens deposited in PubChem by National Center for Advancing Translational Sciences (NCATS).
Rows were chosen to be rich in hits. Some 9% of all compounds tested hit in one or more screens of this group.
BAZ2B inh = BAZ2B (human) inhibition | 360,000 compounds, 4.4% hits | Q9UIF8 | AlphaScreen BAZ2B-H3K14Ac peptide displacement | Potency, µM (series often up to 114 µM), inactives show top-dose activity change, negative = inhibition, usual class: inhibitors | AID 504333; further: on the % scale 0 is the no-effect control and ±100 the full control effect; nearly all actives have a fitted effect of over 60% in size
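Complex of BAZ2B and biotin-H3K14Ac (50 nM apiece) forms over 30 min at RT, then faces library compounds up to 110 uM for another 30 min; AlphaScreen beads added, 20 min dark incubation, luminescence read.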
PLK1 PBD block = PLK1 (human) polo-box domain binding inhibition | Potency, µM, inactives show max response, negative = inhibition, actives largely listed as inhibitors | 360,000 compounds, 2.8% hits | AID 720504 | Plk1 PBD binding of FITC phosphopeptide, fluorescence polarization; further: series mostly up to about 57 µM; on the % scale 0 is the no-effect control and ±100 the full control effect; nearly all actives have a fitted effect of over 65% in size
HP1b chromo inh = inhibitors of HP1-beta chromodomain binding to methylated histone tails; AlphaScreen HP1-beta / biotin-H3K9me3 peptide binding; Potency, µM (titrated, usually from 114 µM), for inactives: at the highest dose activity change, negative = inhibition, most hits filed as inhibitors; 390,000 compounds, 0.56% hits; AID 540317; further: nearly all actives have a fitted effect of over 70% in size
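Compound inhibition of the preformed complex between 50 nM HP1-beta and 50 nM biotinylated H3K9me3 peptide was read by AlphaScreen. Buffer was PBS pH 7.4 with 0.01% Tween-20. Incubations ran 30 min at room temperature, with 10 ug/mL donor/acceptor beads.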
ALOX12 inh = inhibitors of human 12S-lipoxygenase ALOX12. Potency, µM (series often up to 108 µM), for the others: top-dose activity change, negative = inhibition, actives largely listed as inhibitors. P18054. purified 12hLO, xylenol orange hydroperoxide absorbance. AID 1671190. 580,000 compounds, 1.1% hits; further: on the % scale 0 is the no-effect control and ±100 the full control effect
Target sequence (P18054 whole entry, looked up): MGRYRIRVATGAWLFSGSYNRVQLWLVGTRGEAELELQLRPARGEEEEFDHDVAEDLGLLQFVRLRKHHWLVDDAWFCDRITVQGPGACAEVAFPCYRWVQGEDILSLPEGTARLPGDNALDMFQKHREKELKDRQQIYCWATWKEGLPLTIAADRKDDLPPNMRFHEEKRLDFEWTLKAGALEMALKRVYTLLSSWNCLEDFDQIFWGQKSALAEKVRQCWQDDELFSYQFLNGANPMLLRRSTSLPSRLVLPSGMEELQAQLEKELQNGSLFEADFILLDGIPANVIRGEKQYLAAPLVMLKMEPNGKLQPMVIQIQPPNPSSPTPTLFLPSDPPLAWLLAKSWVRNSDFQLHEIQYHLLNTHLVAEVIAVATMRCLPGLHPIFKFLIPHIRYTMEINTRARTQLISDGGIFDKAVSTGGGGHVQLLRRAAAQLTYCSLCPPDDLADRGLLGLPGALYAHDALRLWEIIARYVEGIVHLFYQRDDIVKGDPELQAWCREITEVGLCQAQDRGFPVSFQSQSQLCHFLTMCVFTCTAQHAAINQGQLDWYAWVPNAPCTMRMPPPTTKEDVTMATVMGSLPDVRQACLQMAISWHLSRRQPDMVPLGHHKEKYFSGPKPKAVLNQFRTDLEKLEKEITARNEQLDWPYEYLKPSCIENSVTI
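Hydroperoxide product was detected by ferrous iron/xylenol orange as the 573 to 405 nm absorbance ratio. Arachidonic acid at 40 uM (final) was turned over for 30 min at room temperature by 150 nM human 12hLO, pH 7.0 Hepes buffer, after 15 min compound preincubation.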
JMJD2A Tudor = inhibitors of human JMJD2A Tudor domain; O75164; AlphaScreen JMJD2A-Tudor / H3K4me3 peptide binding; Potency, µM (doses to about 114 µM), inactives show at the top dose activity change, negative = inhibition, usual class: inhibitors; 390,000 compounds, 4.4% hits; further: on the % scale 0 is the no-effect control and ±100 the full control effect; nearly all actives have a fitted effect of over 50% in size
G9a inh = blocks human histone lysine methyltransferase G9a; Q96KQ7; Potency, µM (highest dose often 102 µM), for inactives: top-dose activity, negative = inhibition, hits mostly inhibitors; G9a H3K9 monomethylation, AlphaScreen, 2 h; AID 504332; 350,000 compounds, 8.8% hits; further: on the % scale 0 is the no-effect control and ±100 the full control effect; nearly all actives have a fitted effect of over 75% in size
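Compounds were preincubated with 20 nM G9a for 15 min, after which biotinylated H3K9 peptide (500 nM) and SAM (20 uM) started a 2 h room-temperature reaction. Monomethylated product was quantified by antibody-based AlphaScreen chemiluminescence.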
The depositor's hits bear a star; ! = a repeat was not active; [ ] = dose if it differs, or a comment. The call rests on the fitted dose curve; in most records, active means well fitted curve in the direction sought with a large enough effect; inconclusive means small, poorly fitted or top-dose-only effect, or another doubt; inactive means no such curve, though single readings can be large; an effect the other way counts as inactive or inconclusive. Potency means the concentration at half of the fitted maximal effect.

Screening c1ccc(CCNc2ccccc2)cc1 returned BAZ2B inh 56µM* and G9a inh inconclusive.
Cc1cc(C)cc(OCC(=O)NNC(=O)c2cc3ccccc3o2)c1 was read as BAZ2B inh -26%, PLK1 PBD block -7%, HP1b chromo inh 41%, ALOX12 inh 5%, JMJD2A Tudor 0% and G9a inh -5%[59 µM].
CC(C)NS(=O)(=O)c1cc(F)ccc1CN1C(=O)c2cccnc2C1=O was read as BAZ2B inh inconclusive, PLK1 PBD block -11%, HP1b chromo inh 32%, ALOX12 inh -20%, JMJD2A Tudor inconclusive and G9a inh -36%[12.7 µM].
For Cc1cccc(N2C(=O)CC(N3CCN(c4ccc(Cl)cc4)CC3)C2=O)c1 (stereo unspecified) the results were BAZ2B inh -6%, PLK1 PBD block 3%, HP1b chromo inh 39%, ALOX12 inh 2%, JMJD2A Tudor -21% and G9a inh 3%.
Screening O=C(O)[C@H](Cc1ccccc1)NC(=O)C(c1ccccc1)(c1ccccc1)c1ccccc1 returned BAZ2B inh -10%, PLK1 PBD block 27µM*, HP1b chromo inh 24%, ALOX12 inh -7%, JMJD2A Tudor inconclusive and G9a inh 6%[12.7 µM].
For CC(C)c1ccc(-c2noc(SCC(=O)N3CCN(c4ccccc4F)CC3)n2)cc1 the results were BAZ2B inh 8%, HP1b chromo inh 58%, ALOX12 inh inconclusive, JMJD2A Tudor 5% and G9a inh 4%[59 µM].
For Cc1cccc(CCNC(=O)CCS(=O)(=O)c2ccc(Br)cc2)c1 the results were BAZ2B inh 16%, PLK1 PBD block -17%, HP1b chromo inh 20%, ALOX12 inh 8%, JMJD2A Tudor -1% and G9a inh -41%.
CSc1nnc(N2C(=O)C(O)=C(C(=O)c3ccco3)C2c2ccccc2F)s1 (stereo unspecified) was read as BAZ2B inh -39%, PLK1 PBD block -13%, HP1b chromo inh -24%, ALOX12 inh inconclusive, JMJD2A Tudor 50µM* and G9a inh 11%[0.0925 µM].
Screening O=C(c1csc(Nc2cccc3ccccc23)n1)N1CCCC1 returned BAZ2B inh 40µM*, PLK1 PBD block -15%, HP1b chromo inh 16%, ALOX12 inh inconclusive, JMJD2A Tudor -27% and G9a inh -13%[59 µM].
For CCOC(=O)N(C)C[C@@H]1OCc2cn(nn2)CCCC(=O)N([C@@H](C)CO)C[C@H]1C the results were PLK1 PBD block -16% and ALOX12 inh 0%.
For O=C(CSc1nc2ccccc2s1)N1N=C(c2cccs2)CC1c1ccc(F)cc1 (stereo unspecified) the results were BAZ2B inh -10%, PLK1 PBD block -1%, HP1b chromo inh 28%, ALOX12 inh -15%, JMJD2A Tudor -10% and G9a inh 13%[59 µM].
Screening CCOC(=O)c1cc(-c2ccco2)nc2c1c(C)nn2-c1ccccc1Cl returned ALOX12 inh 32µM*.
CC1=NNC(=O)/C1=C\c1cn(-c2ccccc2)nc1-c1ccc(Cl)cc1 was read as BAZ2B inh inconclusive, PLK1 PBD block 5.3µM*, HP1b chromo inh -10%, ALOX12 inh -19%, JMJD2A Tudor -20% and G9a inh -7%[12.7 µM].
For Cc1cnc(CNc2ccnc(-c3ccccc3C)n2)cn1 the results were ALOX12 inh -19% and G9a inh 8%[0.501 µM].
For Cc1cccc(NS(=O)(=O)c2csc(C(N)=O)c2)c1 the results were BAZ2B inh -10%, PLK1 PBD block -3%, HP1b chromo inh 48%, ALOX12 inh 5%, JMJD2A Tudor -4% and G9a inh 1%.
Screening CC(C)NC(=O)NC(=O)COc1ccc(C(=O)c2ccc(F)cc2)cc1 returned ALOX12 inh 24%.
Screening Cc1ccc(/C=C/c2ccc3cccc(O)c3n2)s1 returned BAZ2B inh 30%, PLK1 PBD block -8%, HP1b chromo inh 28%, ALOX12 inh -21%, JMJD2A Tudor -1% and G9a inh 28µM*.
